The list is not random: actives were taken first. Their share in the collection is about 18%.
VP16 counter – counter-screen for ROR gamma inhibitors: Gal4-VP16 reporter. Drosophila S2 Gal4-VP16 UAS-luciferase, luminescence, 20 h. 3.5% of 310,000 active. Potency, µM (top dose mostly 53.6 µM), most hits filed as inhibitors. AID 2546;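 also: Gal4-VP16 expression switched on by copper sulfate through the metallothionein promoter; nearly all actives have a fitted effect of over 50% in size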
TDP1 cell noCPT – qHTS for Inhibitors of human tyrosyl-DNA phosphodiesterase 1 (TDP1): qHTS in cells in absence of CPT | 15% of 420,000 active | DT40 Tdp1-/- hTDP1 cells, no CPT, ATP luminescence, 48 h | Potency, µM (series often up to 46.2 µM), hits mostly inhibitors; also: nearly all actives have a fitted effect of over 55% in size
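Luminescent ATP content (CellTiter-Glo) served as the growth readout. Knockout chicken DT40 cells expressing human TDP1 were exposed to compounds without camptothecin for a minimum 48 hr at 37 °C.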
DT40 TDP1 CPT – DT40-hTDP1 cell growth loss with CPT; 12% of 420,000 active; chicken DT40 Tdp1-/-;hTDP1 cells + 20 nM CPT, ATP luminescence, 48 h; Potency, µM (doses to about 46.2 µM), usual class: inhibitors; also: nearly all actives have a fitted effect of over 55% in size
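Chicken DT40 Tdp1-/- cells stably complemented with human TDP1 were seeded at 400 cells/well in medium containing 20 nM camptothecin, exposed to pin-transferred compounds, and grown at 37 °C for at least 48 hr. Viability was read as ATP luminescence.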
IL1B secr inh – blocks inflammasome-driven IL-1 beta release; THP-1 LPS/ATP IL-1B secretion, AlphaLISA, 16 h; stronger effect = lower value; activity change, % at 57.5 µM; 4.7% of 360,000 active; AID 743279; in the data active = activity change below about -50%; inconclusive = mostly about -30% to -49%
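THP-1 cells pretreated 1 hr with compounds (up to 57.5 uM final), then stimulated with LPS (250 ng/mL final) plus ATP (1.25 mM final); secreted IL-1B measured by AlphaLISA after 16 hr, decreased signal indicating inhibition.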
RORgamma inh – ROR gamma (mouse) transcription inhibition. AID 2551. 5.4% of 310,000 active. Potency, µM (titrated, usually from 53.6 µM), usual class: inhibitors. Drosophila S2 Gal4-RORgamma UAS-luciferase reporter, 20 h; also: nearly all actives have a fitted effect of over 60% in size
Target sequence (P51450 whole entry, looked up, the tested form may be a part): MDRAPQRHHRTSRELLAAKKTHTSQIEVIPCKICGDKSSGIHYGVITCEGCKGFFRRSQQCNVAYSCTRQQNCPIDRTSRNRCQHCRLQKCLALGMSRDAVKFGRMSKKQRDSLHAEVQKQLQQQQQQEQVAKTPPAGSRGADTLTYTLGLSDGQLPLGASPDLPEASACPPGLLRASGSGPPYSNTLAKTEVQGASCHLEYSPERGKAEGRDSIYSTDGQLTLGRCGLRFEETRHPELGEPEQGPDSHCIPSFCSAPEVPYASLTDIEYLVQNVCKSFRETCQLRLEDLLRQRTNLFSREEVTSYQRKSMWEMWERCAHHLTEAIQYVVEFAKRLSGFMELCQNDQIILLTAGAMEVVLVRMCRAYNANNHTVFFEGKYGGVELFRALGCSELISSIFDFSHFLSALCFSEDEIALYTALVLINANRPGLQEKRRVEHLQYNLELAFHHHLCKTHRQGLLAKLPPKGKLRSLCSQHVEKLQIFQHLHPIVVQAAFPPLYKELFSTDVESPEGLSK
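Drosophila S2 cells stably expressing Gal4-DBD/mouse RORγ fusion under metallothionein promoter plus UAS-luciferase; compound 1 h, then 700 uM CuSO4 induction for 20 h at ambient temperature; inhibition read as reduced luminescence.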
LDHA block – inhibitors of human lactate dehydrogenase A; P00338; purified LDHA, NADH/diaphorase-resazurin fluorescence; stronger effect = lower value; activity change, % (values are at about 110 or 230 µM); 0.15% of 480,000 active; AID 1347041; in the data active = activity change below about -30%; inconclusive = mostly about -25% to -30%
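LDH5 2 nM; NADH 0.06 mM, pyruvate 0.2 mM; 200 mM Tris pH 7.4, EDTA, Tween-20; 5 min RT. Detection: diaphorase 0.133 mg/mL + resazurin 37 µM, fluorescence ex540/em590 at 0 and 20 min; normalized to enzyme-free and DMSO wells.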
A number is an active result; 0 = inactive; ? = inconclusive; - = no result given; ! = a repeat was not active; [ ] = dose if it differs, or a comment. Unless noted, calls follow the shape of the dose curve; as a rule, active = well fitted curve in the direction sought with a large enough effect; inconclusive = small, poorly fitted or top-dose-only effect, or another doubt; inactive = no such curve, though single readings can be large; an effect the other way counts as inactive or inconclusive.

SMILES	VP16 counter	TDP1 cell noCPT	DT40 TDP1 CPT	IL1B secr inh	RORgamma inh	LDHA block
Cc1cc(C)c(C)c(OCCOCCNCc2ccccc2)c1	0	18µM	?	?	0	0
COc1ccc(C/C(C)=N/NS(=O)(=O)c2ccc(Br)cc2)cc1	?	0	0	0	10µM	0
CCCCn1c(=N)n(CC(O)COc2ccccc2)c2ccccc21 (configuration not stated)	0	11.6µM	11.6µM	?	0	0
Cc1ccc(/C=C/c2onc(C)c2S(=O)(=O)N2CCC(C(=O)N3CC(C)Oc4ccccc43)CC2)cc1 (configuration not stated)	-	12µM	18µM	-	-	0
CC(C)c1cccc(C(C)C)c1NC(=S)Nc1cccc(Cl)c1	0	21µM	?	-	?	0
CCCn1nc(C(=O)OCC(=O)N2CCCc3ccccc32)c2ccccc2c1=O	-	-	-	-	-	-31
COc1ccc(-c2cc(C(F)(F)F)nc(SCC(=O)Nc3cc(C)on3)n2)cc1OC	0	0	0	0	0	0
Cc1ccc(C)c(-c2ccc(=O)n(Cc3ccc(F)cc3Cl)n2)c1	0	?	18.4µM!	-74.7	0	0
Oc1ccc(-c2nnc(-c3ccc(O)cc3)nn2)cc1	?	0	0	0	11µM	0
O=C(COc1ccccc1Cl)Nc1cccc(-c2nc3ccccc3o2)c1	-	-	-	-	-	0
C=CCC[C@H](Cc1ccc(F)cc1)C(=O)OC[C@@H](Cc1c[nH]c2ccccc12)NC(=O)[C@H](CC=C)CC(=O)N(CCO)Cc1ccccc1	-	?	18.4µM	?	-	0
CCOc1ccc(C(=O)NC(=S)Nc2ccc(NC(=O)CC)cc2)cc1[N+](=O)[O-]	0	0	0	0	0	0
COC(=O)c1ccc(OC(=O)c2cc(Cl)ccc2Cl)cc1	-	-	-	-	-	0
Cc1ccc(-c2ccccc2NC(=O)CS(=O)CC(=O)Nc2ccc(C)c(Cl)c2)o1 (configuration not stated)	0	?	?	-77	?	0
CCCCC1CC2=C(C(=O)OC(C)(C)O2)C(c2cccc3ccccc23)O1 (configuration not stated)	-	23µM	?	0	-	0
N#Cc1ccc(NC(=O)Cn2cnc([N+](=O)[O-])c2)cc1	0	0	0	0	0	0
CCc1noc(C)c1C(=O)Nc1ccc(C(C)C)cc1	-	-	-	-	-	0
N#C/C(=C\c1ccc(OCc2ccccc2)cc1)C(N)=O	0	23.1µM	?	0	0	0
CCc1nc2ccccc2c(C(=O)OCC(=O)NC(=O)NC(C)C)c1C	-	-	-	-	-	0
Cc1cc(C(=O)OCC(=O)Nc2c(C)cccc2C)c2ccccc2n1	-	-	-	-	-	0
O=C(NCCNc1ccc(C(F)(F)F)cn1)C1CC=CCC1 (configuration not stated)	-	-	-	-	-	0
COc1ccc2cc3c(N)c(C(=O)NCc4ccco4)sc3nc2c1	?	?	?	-62.8	?	0
CC(Oc1ccc2c(c1)c1ccnc3c4ccccc4c(=O)n2c13)C(=O)NCCN1CCOCC1 (configuration not stated)	?	7.31µM	8.2µM	-51.5	0	0
O=C(CCCCn1c(=O)c2ccccc2n(Cc2ccc(Cl)cc2)c1=O)NCc1ccccc1Cl	-	16µM	15µM	-	-	0
Cc1ccc(C#N)c(SCc2ccccc2F)n1	0	0	0	0	0	0
SMILES	VP16 counter	TDP1 cell noCPT	DT40 TDP1 CPT	IL1B secr inh	RORgamma inh	LDHA block
CCc1noc(C)c1C(=O)OCC(=O)c1ccc(NC(C)=O)cc1F	-	20.6µM	?	0	-	0
CC1=C(C(=O)Nc2ccc(C)cc2C)C(c2ccc([N+](=O)[O-])cc2)n2ncc(C(=O)Nc3ccc(F)cc3)c2N1 (configuration not stated)	-	8.2µM	8.2µM	-	-	0
COc1ccc(-c2coc3c(C)c(OCCN4CCC(C)CC4)ccc3c2=O)cc1	-	-	-	-	-	0
C=CCNc1nc(Nc2ccc(-c3nc4ccccc4o3)cc2)nc(N2CCOCC2)n1	0	26µM	29µM	0	0	0
CCc1nccn1S(=O)(=O)c1cc(C)c(C)cc1OC	-	-	-	-	-	0
CCOc1ccc(/C=C(/C#N)c2nc3ccccc3[nH]2)cc1OC	-	-	-	-	-	0
Clc1ccc2nc(C3CCCCC3)c(Cc3ccsc3)n2c1	-	?	23.1µM	0	-	0
CCc1cc(CC)n(-c2nc3c(c(=O)[nH]c(=O)n3C)n2Cc2ccccc2C)n1	-	-	-	-	-	0
CCOC(=O)N1CCN(c2c(N3CCN(c4cccc(C(F)(F)F)c4)CC3)c(=O)c2=O)CC1	0	0	0	0	0	0
O=C(Nc1ccc(SC(F)F)cc1)c1cc(-c2ccncc2)nc2ccccc12	-	21µM	?	0	-	0
O=C(NCCc1ccc(Cl)cc1)c1ccc2c(c1)N(Cc1ccccc1F)C(=O)c1ccccc1S2(=O)=O	-	?	?	-	-	0
O=C(C1CCCCC1)N(Cc1cccnc1)c1nc2c(Cl)cccc2s1	-	-	-	-	-	0
N#CC(C(=O)Nc1ccccc1)C(=O)c1ccccc1Cl (configuration not stated)	-	-	-	-	-	0
COc1ccccc1NC(=O)CSc1oc(-c2ccccc2)nc1S(=O)(=O)c1ccccc1	-	16µM	21µM	-	-	0
Cc1ccc(CNC(=O)CCc2c(C)nn(-c3ccc(N4CCCCC4)nn3)c2C)cc1	-	?	?	-	-	0
CNS(=O)(=O)c1cn(CC(=O)N2CCN(c3ccc(Cl)cc3)CC2)cc1S(=O)(=O)NC	-	13µM	15µM	-	-	0
O=S(=O)(NCC1CN(Cc2ccccc2)CCO1)c1ccccc1 (configuration not stated)	-	-	-	-	-	0
COc1ccc(/C=C(/C#N)C(=O)c2c[nH]c3cccc(C)c23)cc1	-	-	-	-	-	0
O=C(CSc1c2c(nc3ccc(Cl)cc13)CCCC2)N1CCN(c2cccc(Cl)c2)CC1	-	?	16µM	-	-	0
Cc1cc(=O)oc2cc(OCC3CC(c4ccccc4)=NO3)ccc12 (configuration not stated)	0	18.4µM	16.4µM	0	0	0
CN(Cc1cccs1)C(=O)/C=C/c1nc2ccccc2s1	-	-	-	-	-	0
CC(/C=C/c1ccco1)=N\NC(=O)c1cccc(Cl)c1	3.5µM	?	?	0	4µM	0
COc1ccc(S(=O)(=O)N2CCCCCC2)cc1NC(=O)CN(C)Cc1ccc2c(c1)OCO2	-	21µM	?	0	-	0
CCOc1ccc2nc(N=NC3=C(O)CC(C)(C)CC3=O)sc2c1	0	4.1µM	3.7µM	0	2.2µM	0
